# Data published in paper PMC7862700, “An all-to-all approach to the identification of sequence-specific readers for epigenetic DNA modifications on cytosine”.
# Tests used:
# Assay in all cases: DAPPL (digital affinity profiling via proximity ligation, sequencing); 10 mM Tris-HCl pH 7.5, 50 mM NaCl, 1 mM DTT, 4% glycerol, room temperature, 30 min; GST-TFs on glutathione beads, 16-mer random dsDNA library, 0.1% formaldehyde crosslink after washing; high values mean tight binding
# FLI1 = target: T1, FLI1 (Homo sapiens, UniProt Q01543 1-452); details: protein: recombinant; tags: N-terminal GST; dsDNA, one strand shown
# T1 sequence: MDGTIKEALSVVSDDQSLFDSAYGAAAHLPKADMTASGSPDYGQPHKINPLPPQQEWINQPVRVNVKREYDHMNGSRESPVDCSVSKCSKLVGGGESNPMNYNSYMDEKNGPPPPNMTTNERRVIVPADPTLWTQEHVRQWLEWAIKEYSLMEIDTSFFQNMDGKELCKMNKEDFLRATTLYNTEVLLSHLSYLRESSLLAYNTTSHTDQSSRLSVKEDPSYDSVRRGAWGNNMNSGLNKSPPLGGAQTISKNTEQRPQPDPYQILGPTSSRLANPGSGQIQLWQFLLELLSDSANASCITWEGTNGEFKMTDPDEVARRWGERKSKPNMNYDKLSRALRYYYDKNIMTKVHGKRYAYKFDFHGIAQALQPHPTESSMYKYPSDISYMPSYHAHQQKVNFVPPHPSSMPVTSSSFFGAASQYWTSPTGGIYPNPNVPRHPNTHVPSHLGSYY
# Procedure, shortened: (§1)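 Binding signal is given per hexamer as its read frequency for a factor divided by its frequency in the tag-only sample. GST-fused human transcription factors were expressed in yeast, captured on glutathione beads, barcoded with DNA and pooled with that sample, then incubated with 200 nmole of a 16-mer random double-stranded DNA library in Tris/NaCl/DTT/glycerol buffer for 30 min at room temperature. The pools were then washed, crosslinked, proximity-ligated, amplified by PCR and sequenced on an Illumina NextSeq500.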
# ELK1 = target: T2, ELK1 (Homo sapiens, UniProt P19419 1-428); details: protein: recombinant; tags: N-terminal GST; dsDNA, one strand shown
# T2 sequence: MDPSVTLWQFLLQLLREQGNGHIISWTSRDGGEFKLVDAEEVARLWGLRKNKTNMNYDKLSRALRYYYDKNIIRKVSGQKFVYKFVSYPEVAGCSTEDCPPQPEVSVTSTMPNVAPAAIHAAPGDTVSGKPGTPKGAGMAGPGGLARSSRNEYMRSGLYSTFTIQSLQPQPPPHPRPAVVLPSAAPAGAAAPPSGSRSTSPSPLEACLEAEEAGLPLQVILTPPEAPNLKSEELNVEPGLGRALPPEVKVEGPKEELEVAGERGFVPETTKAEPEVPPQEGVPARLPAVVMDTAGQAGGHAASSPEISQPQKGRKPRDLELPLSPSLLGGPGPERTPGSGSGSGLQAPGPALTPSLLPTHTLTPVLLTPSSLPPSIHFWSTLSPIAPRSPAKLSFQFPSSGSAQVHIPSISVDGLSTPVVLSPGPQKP
# Procedure, shortened: as §1
# GABPA = target: T3, GABPA (Homo sapiens, UniProt Q06546 1-454); details: protein: recombinant; tags: N-terminal GST; dsDNA, one strand shown
# T3 sequence: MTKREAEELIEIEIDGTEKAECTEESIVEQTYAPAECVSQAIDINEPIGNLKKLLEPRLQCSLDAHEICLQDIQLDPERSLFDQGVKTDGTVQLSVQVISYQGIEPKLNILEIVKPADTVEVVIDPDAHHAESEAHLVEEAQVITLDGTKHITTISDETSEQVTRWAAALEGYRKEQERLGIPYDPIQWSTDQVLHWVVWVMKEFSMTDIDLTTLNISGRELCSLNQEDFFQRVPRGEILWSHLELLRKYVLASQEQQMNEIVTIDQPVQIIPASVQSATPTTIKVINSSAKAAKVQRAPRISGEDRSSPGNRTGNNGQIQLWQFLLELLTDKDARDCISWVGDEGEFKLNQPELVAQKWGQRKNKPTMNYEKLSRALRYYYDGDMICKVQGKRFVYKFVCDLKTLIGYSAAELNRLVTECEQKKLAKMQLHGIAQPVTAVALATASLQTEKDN
# Procedure, shortened: as §1
# ERG = target: T4, ERG (Homo sapiens, UniProt P11308 1-479); details: protein: recombinant; tags: N-terminal GST; dsDNA, one strand shown
# T4 sequence: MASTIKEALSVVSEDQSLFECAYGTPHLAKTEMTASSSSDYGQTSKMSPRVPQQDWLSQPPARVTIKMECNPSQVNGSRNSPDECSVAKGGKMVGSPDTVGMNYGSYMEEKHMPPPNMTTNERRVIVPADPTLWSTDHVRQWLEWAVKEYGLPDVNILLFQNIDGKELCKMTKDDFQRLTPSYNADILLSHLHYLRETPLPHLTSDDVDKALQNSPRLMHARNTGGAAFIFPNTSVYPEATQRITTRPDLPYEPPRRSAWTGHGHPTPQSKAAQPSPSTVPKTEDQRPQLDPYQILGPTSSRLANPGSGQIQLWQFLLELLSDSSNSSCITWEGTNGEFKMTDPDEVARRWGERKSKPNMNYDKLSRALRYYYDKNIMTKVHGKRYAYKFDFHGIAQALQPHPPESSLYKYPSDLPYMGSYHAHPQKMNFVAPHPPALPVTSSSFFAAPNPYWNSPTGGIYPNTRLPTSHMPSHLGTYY
# Procedure, shortened: as §1
# ELF1 = ELF1 (Homo sapiens, UniProt P32519 1-619); details: protein: recombinant; tags: N-terminal GST; dsDNA, one strand shown
# ELF1, sequence (P32519 whole entry): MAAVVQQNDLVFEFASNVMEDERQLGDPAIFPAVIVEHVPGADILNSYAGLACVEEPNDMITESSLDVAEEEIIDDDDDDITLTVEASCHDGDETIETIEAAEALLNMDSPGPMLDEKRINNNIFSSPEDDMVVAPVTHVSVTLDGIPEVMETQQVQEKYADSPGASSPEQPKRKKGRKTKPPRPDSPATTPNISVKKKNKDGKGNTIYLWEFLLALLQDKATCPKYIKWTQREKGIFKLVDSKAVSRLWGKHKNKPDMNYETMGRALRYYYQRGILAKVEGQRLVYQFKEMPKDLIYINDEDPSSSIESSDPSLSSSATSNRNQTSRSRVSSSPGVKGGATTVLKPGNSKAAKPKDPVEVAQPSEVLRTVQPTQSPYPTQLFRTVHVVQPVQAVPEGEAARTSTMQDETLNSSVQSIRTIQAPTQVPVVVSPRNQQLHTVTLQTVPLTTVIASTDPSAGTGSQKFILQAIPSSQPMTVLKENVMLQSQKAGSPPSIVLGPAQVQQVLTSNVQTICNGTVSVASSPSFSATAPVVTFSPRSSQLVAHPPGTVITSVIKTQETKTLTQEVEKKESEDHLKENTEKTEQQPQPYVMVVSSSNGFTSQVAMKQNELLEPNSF
# Procedure, shortened: as §1
# EHF = target: T5, EHF (Homo sapiens, UniProt Q9NZC4 1-300); details: protein: recombinant; tags: N-terminal GST; dsDNA, one strand shown
# T5 sequence: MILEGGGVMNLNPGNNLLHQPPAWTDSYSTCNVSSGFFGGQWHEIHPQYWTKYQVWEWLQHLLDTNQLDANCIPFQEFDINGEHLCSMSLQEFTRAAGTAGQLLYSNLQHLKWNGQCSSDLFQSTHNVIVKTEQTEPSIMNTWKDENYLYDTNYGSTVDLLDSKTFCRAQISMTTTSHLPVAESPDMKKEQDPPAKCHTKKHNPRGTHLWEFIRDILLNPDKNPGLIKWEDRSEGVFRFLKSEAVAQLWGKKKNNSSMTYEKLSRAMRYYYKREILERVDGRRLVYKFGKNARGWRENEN
# Procedure, shortened: as §1
# SPI1 = SPI1 (Homo sapiens, UniProt P17947 1-270); details: protein: recombinant; tags: N-terminal GST; dsDNA, one strand shown
# Procedure, shortened: as §1
# SPIB = SPIB (Homo sapiens, UniProt Q01892 1-262); details: protein: recombinant; tags: N-terminal GST; dsDNA, one strand shown
# SPIB, sequence (Q01892 whole entry): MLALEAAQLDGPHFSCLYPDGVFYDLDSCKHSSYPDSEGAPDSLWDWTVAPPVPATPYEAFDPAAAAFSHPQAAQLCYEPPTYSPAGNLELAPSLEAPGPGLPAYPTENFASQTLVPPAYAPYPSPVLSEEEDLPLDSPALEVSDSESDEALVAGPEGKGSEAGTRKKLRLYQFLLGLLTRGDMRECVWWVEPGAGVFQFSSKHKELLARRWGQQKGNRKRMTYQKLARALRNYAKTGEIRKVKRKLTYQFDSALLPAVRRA
# Procedure, shortened: as §1
# ELK3 = target: T6, ELK3 (Homo sapiens, UniProt P41970 1-407); details: protein: recombinant; tags: N-terminal GST; dsDNA, one strand shown
# T6 sequence: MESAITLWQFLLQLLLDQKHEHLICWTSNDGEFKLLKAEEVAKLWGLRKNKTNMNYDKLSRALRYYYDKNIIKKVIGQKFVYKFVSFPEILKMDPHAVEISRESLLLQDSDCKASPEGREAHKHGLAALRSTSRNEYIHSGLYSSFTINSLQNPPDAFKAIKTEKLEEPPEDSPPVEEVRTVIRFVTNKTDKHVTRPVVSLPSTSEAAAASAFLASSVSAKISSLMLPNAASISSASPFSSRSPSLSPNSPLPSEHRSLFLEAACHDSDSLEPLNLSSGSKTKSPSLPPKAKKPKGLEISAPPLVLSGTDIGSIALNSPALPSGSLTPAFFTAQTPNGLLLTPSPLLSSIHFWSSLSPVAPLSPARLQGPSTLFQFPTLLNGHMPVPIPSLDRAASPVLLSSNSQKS
# Procedure, shortened: as §1
# FEV = target: T7, FEV (Homo sapiens, UniProt Q99581 1-238); details: protein: recombinant; tags: N-terminal GST; dsDNA, one strand shown
# T7 sequence: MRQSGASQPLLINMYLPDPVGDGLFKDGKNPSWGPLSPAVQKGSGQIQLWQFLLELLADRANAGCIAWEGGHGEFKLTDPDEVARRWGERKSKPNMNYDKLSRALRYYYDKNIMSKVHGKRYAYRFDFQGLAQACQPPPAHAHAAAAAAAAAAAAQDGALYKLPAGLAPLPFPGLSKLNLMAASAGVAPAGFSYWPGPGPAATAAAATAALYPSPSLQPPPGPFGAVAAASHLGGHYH
# Procedure, shortened: as §1
# ETV5 = ETV5 (Homo sapiens, UniProt P41161 1-510); details: protein: recombinant; tags: N-terminal GST; dsDNA, one strand shown
# ETV5, sequence (P41161 whole entry): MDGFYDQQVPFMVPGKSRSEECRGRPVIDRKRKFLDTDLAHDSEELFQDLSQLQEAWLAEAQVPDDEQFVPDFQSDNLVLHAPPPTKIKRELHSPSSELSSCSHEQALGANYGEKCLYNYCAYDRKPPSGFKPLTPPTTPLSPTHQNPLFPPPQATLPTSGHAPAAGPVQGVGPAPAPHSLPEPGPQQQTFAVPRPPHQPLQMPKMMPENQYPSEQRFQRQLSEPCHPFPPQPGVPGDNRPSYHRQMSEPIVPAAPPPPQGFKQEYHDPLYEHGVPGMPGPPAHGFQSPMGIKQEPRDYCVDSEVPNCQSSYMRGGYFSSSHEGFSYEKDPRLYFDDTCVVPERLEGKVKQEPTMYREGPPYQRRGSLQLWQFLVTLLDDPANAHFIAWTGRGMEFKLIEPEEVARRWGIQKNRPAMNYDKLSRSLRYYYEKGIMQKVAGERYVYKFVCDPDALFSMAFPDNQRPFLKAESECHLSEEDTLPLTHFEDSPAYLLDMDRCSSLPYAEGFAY
# Procedure, shortened: as §1
# HSF1 = HSF1 (Homo sapiens, UniProt Q00613 1-529); details: protein: recombinant; tags: N-terminal GST; chain copies: 3; dsDNA, one strand shown
# HSF1, sequence (Q00613 whole entry): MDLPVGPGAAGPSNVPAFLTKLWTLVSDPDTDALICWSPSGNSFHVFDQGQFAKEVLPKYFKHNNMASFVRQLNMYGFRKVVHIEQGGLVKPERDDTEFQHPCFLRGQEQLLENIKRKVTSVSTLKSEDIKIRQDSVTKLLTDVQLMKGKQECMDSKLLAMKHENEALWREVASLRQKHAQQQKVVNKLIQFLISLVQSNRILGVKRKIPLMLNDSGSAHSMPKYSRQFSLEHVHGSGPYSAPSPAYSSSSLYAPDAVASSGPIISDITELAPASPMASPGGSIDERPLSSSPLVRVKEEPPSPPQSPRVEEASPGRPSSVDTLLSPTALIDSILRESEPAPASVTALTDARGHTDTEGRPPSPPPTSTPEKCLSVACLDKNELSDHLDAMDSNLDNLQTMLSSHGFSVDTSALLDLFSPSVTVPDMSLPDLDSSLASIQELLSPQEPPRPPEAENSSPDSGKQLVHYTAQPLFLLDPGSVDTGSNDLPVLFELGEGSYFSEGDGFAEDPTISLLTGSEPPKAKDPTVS
# Procedure, shortened: as §1
# SPIC = target: T8, SPIC (Homo sapiens, UniProt Q8N5J4 1-248); details: protein: recombinant; tags: N-terminal GST; dsDNA, one strand shown
# T8 sequence: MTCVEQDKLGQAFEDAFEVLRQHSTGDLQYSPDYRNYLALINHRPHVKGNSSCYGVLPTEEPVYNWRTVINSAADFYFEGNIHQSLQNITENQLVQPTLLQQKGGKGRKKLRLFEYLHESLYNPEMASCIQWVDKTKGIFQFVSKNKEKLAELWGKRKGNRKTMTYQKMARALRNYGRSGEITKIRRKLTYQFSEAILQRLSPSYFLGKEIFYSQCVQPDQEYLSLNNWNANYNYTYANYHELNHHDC
# Procedure, shortened: as §1
# ELF4 = ELF4 (Homo sapiens, UniProt Q99607 1-663); details: protein: recombinant; tags: N-terminal GST; dsDNA, one strand shown
# ELF4, sequence (Q99607 whole entry): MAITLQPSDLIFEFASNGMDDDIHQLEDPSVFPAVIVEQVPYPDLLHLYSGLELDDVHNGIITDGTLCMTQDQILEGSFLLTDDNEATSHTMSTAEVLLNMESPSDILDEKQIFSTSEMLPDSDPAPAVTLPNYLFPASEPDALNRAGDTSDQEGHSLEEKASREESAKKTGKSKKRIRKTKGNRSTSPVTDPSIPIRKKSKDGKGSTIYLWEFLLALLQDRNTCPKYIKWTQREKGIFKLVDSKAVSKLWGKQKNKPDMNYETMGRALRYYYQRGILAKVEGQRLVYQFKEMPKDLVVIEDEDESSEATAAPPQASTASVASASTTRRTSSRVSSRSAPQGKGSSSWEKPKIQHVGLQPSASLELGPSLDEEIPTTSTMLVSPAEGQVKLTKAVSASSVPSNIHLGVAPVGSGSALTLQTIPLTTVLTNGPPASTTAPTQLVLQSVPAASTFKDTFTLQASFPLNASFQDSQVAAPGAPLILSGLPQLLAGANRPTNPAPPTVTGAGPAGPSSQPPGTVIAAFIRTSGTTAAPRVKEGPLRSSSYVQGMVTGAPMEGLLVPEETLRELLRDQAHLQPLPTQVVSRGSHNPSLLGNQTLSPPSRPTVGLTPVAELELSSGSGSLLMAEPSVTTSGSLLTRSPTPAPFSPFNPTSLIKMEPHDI
# Procedure, shortened: as §1
# ELK4 = target: T9, ELK4 (Homo sapiens, UniProt P28324-2 1-405); details: protein: recombinant; tags: N-terminal GST; dsDNA, one strand shown
# T9 sequence: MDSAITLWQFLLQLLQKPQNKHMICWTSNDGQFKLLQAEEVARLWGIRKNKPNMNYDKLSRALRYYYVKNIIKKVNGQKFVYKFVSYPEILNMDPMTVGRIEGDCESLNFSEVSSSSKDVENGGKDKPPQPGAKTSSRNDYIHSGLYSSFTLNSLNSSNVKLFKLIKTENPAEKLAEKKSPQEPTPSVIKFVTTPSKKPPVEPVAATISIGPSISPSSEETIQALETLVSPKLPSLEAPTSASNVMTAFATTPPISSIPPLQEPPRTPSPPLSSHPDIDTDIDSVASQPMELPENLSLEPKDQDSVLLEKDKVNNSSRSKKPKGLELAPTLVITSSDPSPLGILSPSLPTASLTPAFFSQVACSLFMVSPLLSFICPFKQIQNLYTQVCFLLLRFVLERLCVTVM
# Procedure, shortened: as §1
# ETV2 = target: T10, ETV2 (Homo sapiens, UniProt O00321 1-342); details: protein: recombinant; tags: N-terminal GST; dsDNA, one strand shown
# T10 sequence: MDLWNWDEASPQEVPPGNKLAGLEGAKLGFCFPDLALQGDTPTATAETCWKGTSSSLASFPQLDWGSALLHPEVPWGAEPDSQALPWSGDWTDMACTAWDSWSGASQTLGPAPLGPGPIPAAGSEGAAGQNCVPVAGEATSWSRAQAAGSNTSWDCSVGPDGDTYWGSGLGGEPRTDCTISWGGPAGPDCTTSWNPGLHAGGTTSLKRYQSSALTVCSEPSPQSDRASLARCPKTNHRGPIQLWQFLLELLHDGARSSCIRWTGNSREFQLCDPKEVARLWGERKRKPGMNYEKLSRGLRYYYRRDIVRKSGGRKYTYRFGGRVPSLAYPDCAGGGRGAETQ
# Procedure, shortened: as §1
# ELF3 = target: T11, ELF3 (Homo sapiens, UniProt P78545 1-371); details: protein: recombinant; tags: N-terminal GST; dsDNA, one strand shown
# T11 sequence: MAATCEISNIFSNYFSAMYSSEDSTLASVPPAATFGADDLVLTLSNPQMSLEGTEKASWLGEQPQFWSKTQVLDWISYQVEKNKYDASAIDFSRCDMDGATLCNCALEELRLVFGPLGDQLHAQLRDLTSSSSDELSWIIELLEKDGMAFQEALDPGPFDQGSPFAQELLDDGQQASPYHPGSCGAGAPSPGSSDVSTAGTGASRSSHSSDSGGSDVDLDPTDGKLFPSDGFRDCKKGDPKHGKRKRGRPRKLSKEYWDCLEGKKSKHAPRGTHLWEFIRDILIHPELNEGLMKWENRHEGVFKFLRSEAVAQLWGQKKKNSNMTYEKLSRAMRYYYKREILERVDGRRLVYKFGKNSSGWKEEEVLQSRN
# Procedure, shortened: as §1
# CRX = CRX (Homo sapiens, UniProt O43186 1-299); details: protein: recombinant; tags: N-terminal GST; dsDNA, one strand shown
# CRX, sequence (O43186 whole entry): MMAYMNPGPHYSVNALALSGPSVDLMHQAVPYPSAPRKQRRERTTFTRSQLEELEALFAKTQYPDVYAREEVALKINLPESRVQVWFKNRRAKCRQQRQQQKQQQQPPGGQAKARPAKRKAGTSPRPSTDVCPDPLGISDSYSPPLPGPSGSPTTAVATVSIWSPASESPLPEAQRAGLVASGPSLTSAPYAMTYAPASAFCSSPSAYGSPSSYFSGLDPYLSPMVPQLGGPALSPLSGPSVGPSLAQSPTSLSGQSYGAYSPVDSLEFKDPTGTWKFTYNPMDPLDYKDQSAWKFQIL
# Procedure, shortened: as §1
# ETV1 = ETV1 (Homo sapiens, UniProt P50549 1-477); details: protein: recombinant; tags: N-terminal GST; dsDNA, one strand shown
# ETV1, sequence (P50549 whole entry): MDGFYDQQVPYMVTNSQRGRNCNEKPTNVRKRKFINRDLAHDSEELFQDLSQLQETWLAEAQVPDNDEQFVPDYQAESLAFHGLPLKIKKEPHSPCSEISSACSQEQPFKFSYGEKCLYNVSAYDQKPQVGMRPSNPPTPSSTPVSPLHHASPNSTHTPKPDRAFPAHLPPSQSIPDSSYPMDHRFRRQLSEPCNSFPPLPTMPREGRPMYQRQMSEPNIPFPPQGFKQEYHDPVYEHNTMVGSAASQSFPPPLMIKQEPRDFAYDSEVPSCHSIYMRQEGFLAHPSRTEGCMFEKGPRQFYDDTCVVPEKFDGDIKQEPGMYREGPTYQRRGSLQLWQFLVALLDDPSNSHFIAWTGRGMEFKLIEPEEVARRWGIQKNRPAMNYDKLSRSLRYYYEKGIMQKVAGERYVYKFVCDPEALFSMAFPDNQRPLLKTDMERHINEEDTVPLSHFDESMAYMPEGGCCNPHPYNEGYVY
# Procedure, shortened: as §1
sequence,measurement,setting,value
TCACCA,binding signal,FLI1,"1.18 fold enrichment (6-mer frequency, TF over GST control)"
same,binding signal,ELK1,"1.23 fold enrichment (6-mer frequency, TF over GST control)"
same,binding signal,GABPA,"1.12 fold enrichment (6-mer frequency, TF over GST control)"
same,binding signal,ERG,"1.14 fold enrichment (6-mer frequency, TF over GST control)"
same,binding signal,ELF1,"1.18 fold enrichment (6-mer frequency, TF over GST control)"
same,binding signal,EHF,"1.06 fold enrichment (6-mer frequency, TF over GST control)"
same,binding signal,SPI1,"1.21 fold enrichment (6-mer frequency, TF over GST control)"
same,binding signal,SPIB,"1.2 fold enrichment (6-mer frequency, TF over GST control)"
same,binding signal,ELK3,"1.22 fold enrichment (6-mer frequency, TF over GST control)"
same,binding signal,FEV,"1.16 fold enrichment (6-mer frequency, TF over GST control)"
same,binding signal,ETV5,"1.12 fold enrichment (6-mer frequency, TF over GST control)"
same,binding signal,HSF1,"1.01 fold enrichment (6-mer frequency, TF over GST control)"
same,binding signal,SPIC,"1.19 fold enrichment (6-mer frequency, TF over GST control)"
same,binding signal,ELF4,"1.25 fold enrichment (6-mer frequency, TF over GST control)"
same,binding signal,ELK4,"1.21 fold enrichment (6-mer frequency, TF over GST control)"
same,binding signal,ETV2,"1.32 fold enrichment (6-mer frequency, TF over GST control)"
same,binding signal,ELF3,"1.39 fold enrichment (6-mer frequency, TF over GST control)"
same,binding signal,CRX,"1.04 fold enrichment (6-mer frequency, TF over GST control)"
same,binding signal,ETV1,"1.13 fold enrichment (6-mer frequency, TF over GST control)"
